The source made the active and inactive calls.
Legend:
Albumin (Bos taurus) = Albumin (Bos taurus) (UniProt P02769); assay: bovine serum albumin binders on microarray, profiling panel, artefact control for SMM control protein annotation, biochemical, small-molecule microarray, Alexa647 label, 635/667 nm fluorescence (AID 1118); details: BSA-A647 binding, fluorescence 635 nm, higher = more signal;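 further: score merges 667 nm emission intensity and signal-to-noise per printed compound spot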
[1] = small-molecule microarray binders of probe aXIP, primary screen, biochemical, NeuroSMM set, 635/667 nm fluorescence (AID 1119); details: higher = more signal, called active from +8 up or from −8 down;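 further: probe is the protein aXip251-270 applied at 1 µg/mL to compound-printed slides; binding of probe to printed compounds measured as 667 nm fluorescence plus signal to noise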
[2] = small-molecule binders of probe aNOTCH3, primary screen, biochemical, small-molecule microarray, 635/667 nm fluorescence (AID 1120); details: higher = more signal;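 further: probe is a biotin-tagged antibody raised against NOTCH3 rather than NOTCH3 protein; score merges spot fluorescence near 667 nm with spot signal to noise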
[3] = small-molecule binders of probe aNOTCH2, primary screen, biochemical, small-molecule microarray, 635/667 nm fluorescence (AID 1121); details: higher = more signal;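 further: score merges feature fluorescence read at 667 nm with its signal to noise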
[4] = molecular target: Carbonic anhydrase 2 (Homo sapiens) (UniProt P00918); assay: CAII small-molecule binders, profiling panel, biochemical, small-molecule microarray, Alexa647-labelled CAII (AID 1122); details: CAII-A647 binding fluorescence, higher = more signal
[5] = COS7 lysate on small-molecule microarray, probe aHis, 635 nm (AID 1123); details: COS7 cell lysate, fluorescence, higher = more signal;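 further: z-score combines 667nm fluorescence intensity with signal-to-noise per printed compound spot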
[6] = compound binding in COS7 lysate, probe aLAP1, primary screen, cell lysate, small-molecule microarray (AID 1124); details: probe aLAP1, fluorescence, higher = more signal;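 further: lysate comes from COS7 cells expressing LAP1 and is applied at 0.3 µg/mL; score merges spot fluorescence near 667 nm with signal-to-noise over triplicate slides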
Sam68 (KHDRBS1) = assay: Sam68 small-molecule binders, primary screen, biochemical, small-molecule microarray, 635 nm fluorescence (AID 1125); details: small-molecule microarray binding, higher = more signal;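 further: score merges 667 nm channel intensity with signal to noise over triplicate slides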
[7] = tested on: Chordin-like protein 2 (CHRDL2); assay: CHRDL2 small-molecule binders, primary screen, biochemical, small-molecule microarray, 635 nm fluorescence (AID 1126); details: small-molecule microarray binding, fluorescence 635 nm; higher = more signal;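 further: printed compound slides probed with Chrdl2 protein at 4 µg/mL for 1 h at 4 C; score merges 667 nm emission intensity with signal to noise over three replicate slides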
[8] = molecular target: Concanavalin-A (Canavalia ensiformis) (UniProt P02866); assay: ConA small-molecule binders, primary screen, artefact control for SMM control protein annotation, biochemical, small-molecule microarray, Alexa647 label, 635 nm (AID 1127); details: ConA-A647 binding fluorescence, higher = more signal;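 further: z combines 667 nm emission intensity with signal-to-noise across three replicate slides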
[9] = anti-His antibody binders, primary screen, artefact control for SMM control protein annotation, biochemical, small-molecule microarray, 635 nm fluorescence (AID 1128); details: anti-His Alexa647 antibody binding, higher = more signal;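 further: score merges feature fluorescence with signal-to-noise for each printed compound spot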
[10] = tested on: Human papillomavirus type 1a E7 protein (residues 1-88); assay: HPV1a E7 small-molecule binders, primary screen, biochemical, small-molecule microarray, residues 1-88, 635 nm (AID 1129); details: small-molecule microarray binding, fluorescence 635 nm; higher = more signal
[11] = molecular target: Focal adhesion kinase 1 (Homo sapiens) (UniProt Q05397); assay: small-molecule microarray binders of FAK, primary screen, biochemical, 635/667 nm fluorescence, BSA, DTT (AID 1130); details: PTK2 binding, 635 nm fluorescence, higher = more signal;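 further: composite of spot emission at 667 nm and signal to noise over triplicate slides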
[12] = tested on: Fibrinogen (Alexa647-labelled); assay: fibrinogen binders on compound microarrays, profiling panel, artefact control for SMM control-protein annotation, biochemical, small-molecule microarray, 635/667 nm fluorescence (AID 1131); details: fibrinogen-A647 binding fluorescence, higher = more signal;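 further: z-score merges 667 nm fluorescence with per-spot signal-to-noise over triplicate slides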
[13] = molecular target: Follistatin (Homo sapiens) (UniProt P19883); assay: follistatin binders on small-molecule microarrays, primary screen, biochemical, small-molecule microarray, 635/667 nm fluorescence (AID 1132); details: FST binding, 635 nm fluorescence, higher = more signal
[14] = molecular target: Fibroblast growth factor 2 (Homo sapiens) (UniProt P09038); assay: FGF2 binders on small-molecule microarrays, primary screen, biochemical, small-molecule microarray, 635/667 nm fluorescence (AID 1133); details: small-molecule microarray binding, FGF2, fluorescence 635/667; higher = more signal
[15] = mitochondrial membrane potential change in A549 cells, profiling panel, cell-based, JC-1 fluorescence, basal, 24 h, 100 nL (AID 1138); details: higher = more signal;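 further: A549 lung adenocarcinoma cells under basal conditions with no added stimulus; test concentration not given here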
Lefty1 = Lefty1 binders on small-molecule microarrays, primary screen, biochemical, small-molecule microarray, 635/667 nm fluorescence (AID 1139); details: small-molecule microarray binding, fluorescence 635/667; higher = more signal
[16] = tested on: wheat germ agglutinin (Triticum aestivum), Alexa647-labelled; assay: wheat germ agglutinin binders on compound microarrays, profiling panel, artefact control for SMM control-protein annotation, biochemical, small-molecule microarray, 635/667 nm fluorescence (AID 1140); details: WGA-A647 binding, 635 nm fluorescence, higher = more signal;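 further: score merges 667 nm feature emission with signal to noise over triplicate slides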
[17] = molecular target: Luciferin 4-monooxygenase (Photinus pyralis) (UniProt P08659); assay: firefly luciferase enzyme inhibitors, primary screen, biochemical, luminescence, purified enzyme, 2006 set (AID 1141); details: SteadyGlo luminescence, 30 min, higher = more signal, called active from +8 up or from −8 down;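 further: cell-free assay with purified firefly luciferase at 100 ng per well in PBS; test concentration not given here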
Luciferin 4-monooxygenase (Photinus pyralis), sequence (P08659 whole entry, looked up): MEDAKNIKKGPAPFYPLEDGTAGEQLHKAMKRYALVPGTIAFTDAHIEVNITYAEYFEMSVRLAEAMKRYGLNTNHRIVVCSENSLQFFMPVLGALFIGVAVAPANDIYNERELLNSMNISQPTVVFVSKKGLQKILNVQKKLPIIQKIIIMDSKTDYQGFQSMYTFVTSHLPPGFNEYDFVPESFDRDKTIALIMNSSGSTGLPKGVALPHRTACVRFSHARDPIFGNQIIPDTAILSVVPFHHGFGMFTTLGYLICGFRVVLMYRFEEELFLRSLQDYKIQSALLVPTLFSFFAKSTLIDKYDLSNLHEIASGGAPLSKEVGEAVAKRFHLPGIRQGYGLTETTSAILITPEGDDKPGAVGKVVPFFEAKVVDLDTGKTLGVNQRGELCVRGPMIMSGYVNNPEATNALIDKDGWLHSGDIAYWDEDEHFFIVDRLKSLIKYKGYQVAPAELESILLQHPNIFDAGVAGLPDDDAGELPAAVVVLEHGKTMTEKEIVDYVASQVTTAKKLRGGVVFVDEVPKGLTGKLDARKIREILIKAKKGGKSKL

Focal adhesion kinase 1 (Homo sapiens), sequence (Q05397 whole entry, looked up): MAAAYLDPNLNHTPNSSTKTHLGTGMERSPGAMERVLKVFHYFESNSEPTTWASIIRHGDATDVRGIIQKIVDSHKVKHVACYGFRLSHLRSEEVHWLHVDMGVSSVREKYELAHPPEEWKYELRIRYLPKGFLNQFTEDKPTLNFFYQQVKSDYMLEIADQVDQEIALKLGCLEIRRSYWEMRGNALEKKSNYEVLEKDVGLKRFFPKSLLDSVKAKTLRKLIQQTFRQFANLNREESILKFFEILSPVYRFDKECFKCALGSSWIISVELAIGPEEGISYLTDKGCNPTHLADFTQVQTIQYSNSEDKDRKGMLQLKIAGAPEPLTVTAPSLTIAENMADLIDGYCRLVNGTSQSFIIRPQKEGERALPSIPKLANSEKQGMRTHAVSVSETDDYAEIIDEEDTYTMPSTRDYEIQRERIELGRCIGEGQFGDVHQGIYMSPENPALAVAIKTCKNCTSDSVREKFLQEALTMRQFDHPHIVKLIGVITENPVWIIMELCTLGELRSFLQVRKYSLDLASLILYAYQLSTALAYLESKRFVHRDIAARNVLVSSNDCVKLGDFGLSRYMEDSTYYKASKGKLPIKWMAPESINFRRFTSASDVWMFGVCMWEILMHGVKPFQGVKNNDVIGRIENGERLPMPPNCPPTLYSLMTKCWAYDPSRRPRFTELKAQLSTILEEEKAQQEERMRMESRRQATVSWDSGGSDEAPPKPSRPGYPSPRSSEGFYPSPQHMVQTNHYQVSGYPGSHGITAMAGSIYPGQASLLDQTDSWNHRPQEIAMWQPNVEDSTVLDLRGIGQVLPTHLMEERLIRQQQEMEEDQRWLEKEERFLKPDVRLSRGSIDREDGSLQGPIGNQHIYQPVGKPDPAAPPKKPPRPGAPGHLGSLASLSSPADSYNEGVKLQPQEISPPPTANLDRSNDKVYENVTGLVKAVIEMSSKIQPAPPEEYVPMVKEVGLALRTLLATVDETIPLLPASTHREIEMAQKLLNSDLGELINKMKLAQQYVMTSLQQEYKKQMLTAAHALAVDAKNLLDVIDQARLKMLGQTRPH
Follistatin (Homo sapiens), sequence (P19883 whole entry, looked up): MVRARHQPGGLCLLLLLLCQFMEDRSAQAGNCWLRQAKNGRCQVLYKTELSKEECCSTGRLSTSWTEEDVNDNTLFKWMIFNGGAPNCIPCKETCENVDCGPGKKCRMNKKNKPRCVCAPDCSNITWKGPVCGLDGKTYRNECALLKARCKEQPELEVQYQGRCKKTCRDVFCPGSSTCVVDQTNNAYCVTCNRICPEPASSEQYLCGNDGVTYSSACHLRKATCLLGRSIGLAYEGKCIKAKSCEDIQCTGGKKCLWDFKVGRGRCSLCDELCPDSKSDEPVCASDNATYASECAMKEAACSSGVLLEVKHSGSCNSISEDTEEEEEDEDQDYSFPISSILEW
Albumin (Bos taurus), sequence (P02769 whole entry, looked up): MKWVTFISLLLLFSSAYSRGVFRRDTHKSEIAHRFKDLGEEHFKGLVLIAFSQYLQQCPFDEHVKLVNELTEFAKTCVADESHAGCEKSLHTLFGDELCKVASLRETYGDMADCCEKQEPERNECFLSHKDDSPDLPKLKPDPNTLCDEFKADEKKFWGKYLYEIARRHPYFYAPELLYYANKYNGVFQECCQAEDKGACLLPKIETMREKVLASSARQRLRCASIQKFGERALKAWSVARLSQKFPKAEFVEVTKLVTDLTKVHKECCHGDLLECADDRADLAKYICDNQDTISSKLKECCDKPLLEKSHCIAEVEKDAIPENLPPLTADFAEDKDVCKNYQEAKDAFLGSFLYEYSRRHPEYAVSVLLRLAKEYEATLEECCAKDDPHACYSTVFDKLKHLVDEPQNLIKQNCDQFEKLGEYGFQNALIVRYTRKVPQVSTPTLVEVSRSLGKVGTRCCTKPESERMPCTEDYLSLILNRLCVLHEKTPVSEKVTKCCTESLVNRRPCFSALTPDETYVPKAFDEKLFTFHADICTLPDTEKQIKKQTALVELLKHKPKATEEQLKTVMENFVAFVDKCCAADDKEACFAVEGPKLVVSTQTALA
Fibroblast growth factor 2 (Homo sapiens), sequence (P09038 whole entry, looked up): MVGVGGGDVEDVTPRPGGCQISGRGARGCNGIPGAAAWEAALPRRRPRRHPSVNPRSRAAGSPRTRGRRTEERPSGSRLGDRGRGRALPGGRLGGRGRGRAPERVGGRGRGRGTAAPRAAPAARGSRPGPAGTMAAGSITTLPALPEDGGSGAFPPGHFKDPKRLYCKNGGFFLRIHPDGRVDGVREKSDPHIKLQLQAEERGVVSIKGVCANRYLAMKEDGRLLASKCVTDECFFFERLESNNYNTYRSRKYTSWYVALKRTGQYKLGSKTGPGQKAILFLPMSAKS
Concanavalin-A (Canavalia ensiformis), sequence (P02866 whole entry, looked up): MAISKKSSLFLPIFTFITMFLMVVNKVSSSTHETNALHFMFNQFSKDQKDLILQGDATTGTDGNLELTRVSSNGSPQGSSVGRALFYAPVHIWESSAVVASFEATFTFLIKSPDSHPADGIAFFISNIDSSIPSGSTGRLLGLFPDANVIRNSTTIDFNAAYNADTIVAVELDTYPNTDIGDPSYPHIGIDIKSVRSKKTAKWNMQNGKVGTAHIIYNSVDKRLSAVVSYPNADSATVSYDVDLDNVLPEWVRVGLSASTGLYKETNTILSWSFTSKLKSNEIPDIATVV

Compound	composite z-score (Albumin (Bos taurus))	composite Z-score [1]	composite z-score [2]	composite z-score [3]	composite z-score [4]	composite z-score [5]	composite z-score [6]	composite z-score (Sam68 (KHDRBS1))	composite z-score [7]	composite z-score [8]	composite z-score [9]	composite z-score [10]	composite z-score [11]	composite z-score [12]	composite z-score [13]	composite z-score [14]	z-score [15]	composite z-score (Lefty1)	composite z-score [16]	z-score [17]
C=CC[C@@]1(C(=O)NCCN2CCOCC2)N=C(c2ccc(OCCCO)cc2)O[C@@H]1c1ccccc1N=[N+]=[N-]	0.711	0.346 (inactive)	-0.396	-0.109	0.716	1.62	0.232	0.176	0.703	-0.572	0.373	0.126	0.503	0.161	1.36	0.399	0.404	0.113	1.18	-5.94 (inactive)
COCCOC(=O)N1C(=O)[C@@]2(c3ccccc31)[C@H](c1ccccc1OCCO)N1[C@H](c3ccccc3)[C@H](c3ccccc3)OC(=O)[C@H]1[C@@H]2C(=O)N1CCN(c2ncccn2)CC1	0.493	1.6 (inactive)	-0.0345	-0.0756	0.521	1.59	0.218	1.29	0.0792	1.11	1.22	1.15	0.1	0.64	0.755	0.385	-1.21	0.962	1.1	-0.388 (inactive)
COc1cc2c(cc1O)C(C1CC1)N(Cc1sc3ccccc3c1Cl)CC2 (stereo not given)	0.718	-0.909 (inactive)	-0.152	-0.0984	0.76	2.69	0.862	0.888	0.185	0.0387	1.53	0.87	-0.0249	0.762	0.439	0.124	-1.55	-0.619	0.402	-0.593 (inactive)
COc1ccc([Si](C)(C)[C@H]2[C@H](CC(=O)N3Cc4ccccc4C[C@H]3CO)O[C@@]3(C(=O)N(Cc4cccc(N5CCC5=O)c4)c4ccccc43)[C@@H]2C)cc1	-0.606	0.923 (inactive)	-0.0003	-0.14	0.584	1.4	0.0972	1.2	1.21	0.64	0.322	1.19	0.527	0.135	1.33	1.47	0.526	1.22	0.107	-0.796 (inactive)
C#C[C@H](O[Si](C#Cc1ccc(Oc2ccccc2)cc1)(C(C)C)C(C)C)c1ccccc1	0.687	0.29 (inactive)	0.0122	-0.0057	0.695	0.45	0.484	0.99	0.662	0.971	-0.179	0.679	-0.6	0.385	0.101	0.137	-1.83	0.104	0.0936	0.0848 (inactive)
COC(=O)[C@@]1(Cc2ccc(OC)cc2)[C@H]2c3cc(C(=O)N4CCCC4)n(CCN4CNCC4=O)c3C[C@H]2CN1C(=O)c1ccccc1	1.1	0.413 (inactive)	1.49	0.967	0.57	1.79	0.104	-0.764	-0.316	-0.234	3.25	1.16	1.06	0.326	-1.02	-0.48	-0.0456	-0.899	0.949	-0.119 (inactive)
CCS[C@H]1[C@@H](C(=O)O)[C@H](c2ccc(C)cc2)N(S(=O)(=O)c2ccc(C)cc2)[C@@H]1CC	0.804	-0.0164 (inactive)	0.372	0.0431	0.519	1.77	0.5	1.32	-0.467	0.615	1.12	1.24	0.353	0.715	0.714	-0.0028	-0.223	-0.0097	0.652	1.16 (inactive)
COc1cc(C(O)C2C=CC3C(=O)NC(=O)C3N2Nc2ccccn2)cc(OC)c1OC (stereo not given)	0.354	0.183 (inactive)	-0.108	0.0339	0.749	2.43	-0.0653	0.466	0.361	0.585	1.26	0.852	0.184	0.764	0.169	0.158	0.623	-0.188	0.0705	-0.0958 (inactive)
COc1cc(Br)cc(C(O)C2C=CC3C(=O)N(C)C(=O)C3N2N2CCCCC2)c1OC (stereo not given)	0.435	1.94 (inactive)	-0.165	-0.0708	0.707	1.28	0.112	-0.309	-1.39	0.18	0.286	0.665	0.446	-0.83	-1.02	-1.38	-0.85	-1.12	-0.0965	-0.141 (inactive)
O=C(N1CCCCC1)[C@]1(Cc2ccccc2)N=C(c2ccc(OCCCO)cc2)O[C@@H]1c1ccccc1	0.441	-0.425 (inactive)	0.096	-0.0561	0.225	1.24	0.968	1.18	-0.862	1.06	2.63	1.19	0.534	0.632	0.301	0.042	-1.62	-0.506	0.99	-0.265 (inactive)
C=C(COC)C(=O)CC[C@@H](OC(C)=O)c1ccc(CO)o1	-0.0861	0.365 (inactive)	-0.0311	0.169	0.662	-0.137	-0.311	0.298	1.13	0.0796	-0.555	-0.724	-0.285	0.966	1.33	1.32	-0.57	1.73	0.397	-1.15 (inactive)
COCCOC(=O)N1C(=O)[C@@]2(c3cc(C#CCNC(N)=O)ccc31)[C@H](C(=O)N1CCN(c3ncccn3)CC1)[C@H]1C(=O)O[C@H](c3ccccc3)[C@H](c3ccccc3)N1[C@@H]2c1ccc(OCCO)cc1	0.521	0.242 (inactive)	0.185	-0.108	0.193	1.48	0.437	1.29	0.0879	1	0.549	1.12	-0.171	0.931	1.12	0.674	-1.25	0.465	0.723	-1.47 (inactive)
C=CCC(OC(C)=O)[C@@H]1[C@@H](N(Cc2cccc3ccccc23)C(=O)c2ccc(-c3ccccc3)cc2)c2cc(OCCCO)ccc2N1C(=O)c1ccc2ccccc2c1 (stereo not given in full)	0.416	-0.732 (inactive)	0.116	-0.0533	0.16	0.735	0.169	0.721	-0.0354	-0.0377	-0.165	0.233	0.299	0.66	0.906	-0.0101	0.0927	0.389	0.0002	0.797 (inactive)
COc1ccc([Si](C)(C)[C@@H]2[C@@H](CC(=O)N3CCC[C@H]3CO)O[C@]3(C(=O)N(c4ccccc4)c4ccccc43)[C@H]2C)cc1	0.569	0.723 (inactive)	-0.0377	-0.147	0.575	1.12	0.237	1.3	0.553	0.894	0.806	1.22	0.472	0.94	1.1	0.642	-0.228	1.01	0.2	0.659 (inactive)
O=C1O[C@H](c2ccccc2)[C@H](c2ccccc2)N2[C@H]1[C@@H](C(=O)N1CCCCCCC1)[C@]1(C(=O)Nc3ccc(C#CC4=CCCCC4)cc31)[C@H]2c1ccc(OCCO)cc1	0.833	7.2 (inactive)	2.11	1.05	0.837	3.66	1.3	1.25	1.48	1.15	2.15	1.26	3.18	0.9	1.49	0.833	-1.3	1.65	1.47	-1.2 (inactive)
O=C(NCCN1CCOCC1)[C@@H]1c2ccccc2C(=O)N(C2CCCCC2)[C@H]1c1ccc(CO)cc1	0.349	-0.118 (inactive)	-0.154	-0.147	0.625	1.29	-0.0871	0.68	-1.08	0.31	0.166	0.0657	-0.0962	0.74	0.0603	-0.59	2.27	-0.0981	-0.403	-0.293 (inactive)
COCCCNC(=O)[C@]1(CCC(=O)OC(C)(C)C)N=C(c2ccc(OCCCO)cc2)O[C@@H]1c1ccccc1CN=[N+]=[N-]	0.839	0.0707 (inactive)	0.395	-0.0411	0.78	2.03	1.8	1.3	0.0091	1.12	1.3	1.26	0.383	0.197	1.28	1.09	-0.627	0.19	1.13	-1.11 (inactive)

Reference: PubChem BioAssay
